The values below come from PubChem BioAssay (NCI).

This is part of a sample that, as a whole, favours compounds with a hit. Of some 83,000 tested, about 20% had one in any assay.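 The test compound was applied at a single concentration to cells in 96-well plates for 48 hours, and percent growth was recorded.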 Values without a mark were called inactive. Activity calls are given as the source filed them. How the source made its calls: active means growth percent below 10; inactive means the rest.

Common to all, as to experiment: NCI-60 one-dose screen, 48 h (100 = growth as untreated, 0 = no growth, -100 = all killed)
Holding throughout (conditions): 10 µM unless noted

The subject of experiment [1] is NCI-H23 lung.
The subject of experiment [2] is NCI-H322M lung.
The test system of experiment [3] is HOP-62 NSCLC.
Experiment [4] relates to NCI-H460 lung.
Experiment [5] has as its system HOP-92 NSCLC.
Experiment [6] has as its system NCI-H522 lung.
In experiment [7] the test system is A549/ATCC NSCLC.
Experiment [8] deals with 786-0 renal.
In experiment [9] the test system is COLO 205 colon.
For experiment [10], the system named is DU-145 prostate.
In experiment [11] the test system is K-562 leukemia.
In experiment [12] the test system is MALME-3M melanoma.
In experiment [13] the test system is MDA-MB-231 breast.
The test system of experiment [14] is RXF 393 renal.
For experiment [15], the system named is SF-268 CNS.
Experiment [16] deals with SF-539 CNS.
The subject of experiment [17] is UACC-257 melanoma.
In experiment [18] the test system is M14 melanoma.
Experiment [19] deals with HCT-15 colon.
Experiment [20] deals with SF-295 CNS.

Take `CCOC(=O)c1c(Cl)c2c(n1Cc1ccccc1)-c1oncc1CCC2`: the growth in experiment [1] was 86.9%; in [2] it was 94%; in experiment [3] it was 80%; in experiment [4] it was 81%; in experiment [5] it was 84.7%; in [6], 35.7%. Besides, the growth was 43% in experiment [7]; 83.1% in experiment [8]; 56.9% in experiment [9]; 103% in experiment [10]; 18.6% in experiment [11]; 42.3% in experiment [12]. Also, the growth in experiment [13] was 64.4%; in [14] it was 64.3%; in experiment [15] it was 86.7%; in experiment [16], 74%; in experiment [17], 79.7%; in [18] it was 55.3%. Moreover, the growth in [19] was 36.1%.

For the compound `O=C(NC1CCN(Cc2ccccc2)CC1)c1cc(C(=O)NC2CCN(Cc3ccccc3)CC2)cc(C(=O)NC2CCN(Cc3ccccc3)CC2)c1`, the growth is 77.2% in experiment [1]; 90.3% in experiment [2]; 58.7% in [3]; 91.8% in [4]; 54.3% in [5]; -67.7% (active) in experiment [6]. Moreover, the growth in experiment [7] was 39.8%; in experiment [8] it was 100%; in [9], 108%; in [10], 93.4%; in experiment [11], 64.6%; in experiment [12], 77.9%. In addition, the growth was 90.3% in experiment [13]; 60.1% in [14]; 71.4% in experiment [15]; 90.5% in [16]; 81.2% in [17]; 83.2% in [18]. Moreover, the growth in experiment [19] was 78.2%.

As for `O=C(/C=C/c1ccccn1)c1ccc(OCc2nnc(-c3ccc(Cl)cc3)o2)cc1`, the growth in experiment [1] is 70%; in [2], 52.7%; in experiment [3], 44.6%; in experiment [4], 42.4%; in [5], 105%; in experiment [6], 63.7%. In addition, the growth in [7] is 34.1%; in experiment [8] it was -49.9% (active); in experiment [9] it was -40.1% (active); in experiment [10], 23.8%; in experiment [11], -28.1% (active); in experiment [12], 60.4%. Moreover, the growth is 33.4% in experiment [13]; -71.7% (active) in experiment [14]; 28.6% in experiment [15]; -4.02% (active) in experiment [16]; 56.5% in [17]; 31.1% in [18]. Also, the growth in experiment [19] was 18.9%.

On to `O=C(c1ccccc1)N(C(=S)NCCc1ccc(Cl)cc1)c1ccccc1`, for which the growth in experiment [1] is 95.5%; in experiment [2], 103%; in [3] it was 103%; in experiment [4], 107%; in [5] it was 75.2%; in experiment [6] it was 92.5%. Also, the growth in [7] was 97.2%; in experiment [8] it was 92.4%; in experiment [9], 139%; in [10], 79.7%; in experiment [11], 58.1%; in experiment [13] it was 112%. Besides, the growth was 96.2% in experiment [15]; 113% in experiment [20]; 104% in experiment [16]; 95.8% in [17]; 101% in experiment [18]; 86.2% in experiment [19].

As for `Nc1nc(N)c2c(n1)NC1(C=C(O)c3ccccc31)C1=C(N2)c2ccccc2C1=O` (configuration not stated), the growth in experiment [1] is 104%; in [2], 123%; in experiment [3] it was 104%; in experiment [4] it was 105%; in [5] it was 87%; in experiment [6] it was 95.3%. Also, the growth in experiment [7] is 110%; in experiment [8] it was 104%; in experiment [9], 118%; in experiment [10] it was 98.7%; in experiment [11], 95.5%; in experiment [12], 108%. Also, the growth is 107% in experiment [13]; 104% in experiment [15]; 109% in experiment [20]; 109% in [16]; 120% in experiment [17]; 105% in experiment [18]. Also, the growth in experiment [19] was 112%.

For the compound `CC/C=C\C[C@H](O)C/C=C1/C(=O)C=C[C@@H]1C/C=C\CCCC(=O)OCCS(=O)(=O)c1ccccc1`, the growth is 59% in [1]; 71.2% in experiment [2]; 22.1% in experiment [3]; 42% in [4]; 110% in [5]; -7.61% (active) in [6]. In addition, the growth in experiment [7] is 78.1%; in experiment [8], 60%; in experiment [9], 43.6%; in experiment [10], 47.7%; in [11], 7.77% (active); in experiment [12], 63.7%. The growth in experiment [13] is 40.2%; in experiment [15], 42.6%; in experiment [20], 100%; in experiment [16], 59.9%; in [17], 66.8%; in [18], 27.5%. The growth in experiment [19] is 62%.

Consider `Cc1ccc(S(=O)c2ccc([N+](=O)[O-])c3nonc23)cc1` (configuration not stated), for which the growth in experiment [1] was 102%; in experiment [2], 110%; in experiment [3], 112%; in experiment [4], 99.5%; in experiment [5] it was 109%; in experiment [6], -60.1% (active). For the same compound, the growth is 101% in experiment [7]; 102% in [8]; -39.7% (active) in [9]; 112% in [10]; 38.9% in experiment [11]; 81.2% in experiment [12]. Moreover, the growth was 111% in experiment [14]; 105% in experiment [15]; 119% in experiment [20]; 106% in experiment [16]; 100% in experiment [17]; 104% in experiment [18]. Further, the growth in experiment [19] was 66.5%.

As for `COc1cc(C#N)cc2[nH]c(=O)oc12`, the growth in experiment [1] was 104%; in [2], 106%; in experiment [3], 103%; in experiment [4], 110%; in experiment [5] it was 95.5%; in experiment [6], 103%. For the same compound, the growth in experiment [7] is 101%; in [8], 98.7%; in experiment [9], 105%; in experiment [10], 99%; in experiment [11], 123%; in experiment [12], 89.8%. Further, the growth was 128% in [14]; 100% in experiment [15]; 92.4% in experiment [20]; 101% in experiment [16]; 106% in [17]; 102% in experiment [18]. Also, in experiment [19], the growth is 95.6%.

Take `O=C(c1ccccc1)N(C(=S)NCCc1ccc(Cl)cc1)c1ccc(Cl)cc1`: the growth in [1] is 74.7%; in experiment [2] it was 75.9%; in experiment [3], 91.3%; in [4], 80.1%; in [5], 76.3%; in experiment [6], 92.1%. For the same compound, the growth was 82.4% in experiment [7]; 57.2% in [8]; 61.6% in experiment [9]; 29.3% in experiment [10]; 4.72% (active) in experiment [11]; 91.7% in experiment [13]. In addition, the growth in experiment [15] was 33.2%; in [20] it was 68.3%; in experiment [16] it was 36.9%; in [17], 71.2%; in experiment [18], 71.2%; in experiment [19], 47.6%.

Consider `CSc1nc2c(c(=O)[nH]1)N=C1c3ccccc3C(=O)C1C(c1ccccc1)N2` (configuration not stated), for which the growth in experiment [1] is 62%; in [2], 69.4%; in experiment [3], 45.5%; in experiment [4], 12.3%; in experiment [5], 59.5%; in experiment [6], 82.2%. Besides, the growth in experiment [7] is 51.6%; in [8], 46%; in [9] it was 33.5%; in experiment [10] it was 75.4%; in experiment [11], 34.8%; in experiment [12], 34.8%. For the same compound, the growth in experiment [13] is 82.6%; in experiment [15], 47.9%; in experiment [16], 25.6%; in experiment [17] it was 74.5%; in [18], 29.4%; in experiment [19] it was 36.8%.

As for `COc1ccccc1C(=O)/C=C/c1ccccc1`, the growth in experiment [1] was 83.4%; in experiment [2] it was 86.1%; in [3] it was 86.9%; in experiment [4], 66.4%; in [5] it was 80.6%; in experiment [6], 81.8%. The growth in experiment [7] is 76.1%; in [8], 101%; in experiment [9], 117%; in experiment [10], 32.1%; in experiment [11] it was 23.1%; in experiment [12], 99.1%. The growth was 97.6% in [13]; 80% in experiment [15]; 89.9% in experiment [20]; 91.6% in [16]; 92.6% in experiment [17]; 103% in experiment [18]. The growth in experiment [19] is 53.3%.

In the case of `CCOc1c(Br)cc(C2C(C(=O)OC)=CN(C)C=C2C(=O)OC)cc1OC`, the growth in [1] was 98%; in experiment [2] it was 76.3%; in experiment [3], 84.6%; in experiment [4] it was 48.3%; in experiment [5] it was 39.2%; in experiment [6], 75.9%. Also, the growth is 85.9% in [7]; 58.3% in [8]; -88.1% (active) in experiment [9]; 91.4% in [10]; 8.68% (active) in experiment [11]; 49.4% in experiment [13]. The growth is 64.2% in [14]; 68.1% in [15]; 24% in experiment [20]; 94.2% in experiment [16]; 41% in experiment [19].

Regarding `O=C(NN1C(=O)CSC1c1ccc(Cl)cc1)c1[nH]c2ccc(F)cc2c1-c1ccccc1` (configuration not stated), the growth was 57.8% in experiment [1]; 82.1% in experiment [2]; 78.1% in experiment [3]; 5.13% (active) in experiment [4]; 46.5% in experiment [5]; 74.4% in experiment [6]. In addition, the growth in experiment [7] was 26.9%; in [8], 65.8%; in experiment [9] it was 13.6%; in [10] it was 77.2%; in [11], 28.2%; in experiment [12], 85.2%. In addition, the growth was 63.4% in [13]; 65.1% in experiment [15]; 8.34% (active) in experiment [20]; 78.8% in [16]; 74.4% in [17]; 57.3% in experiment [18]. The growth in [19] was 55.7%.
